Bioassay records (PubChem BioAssay)
Tau FP inhib: tau fibrillization inhibition (FP) | P10636 | K18 P301L tau heparin fibrillization, Alexa594 FP, 6 h | Potency, µM (highest dose often 57.7 µM), usual class: inhibitors | 280,000 tested, 0.39% active | AID 1468; further: nearly all actives have a fitted effect of over 55% in size
Target sequence (P10636 561-689 P618L limits assumed): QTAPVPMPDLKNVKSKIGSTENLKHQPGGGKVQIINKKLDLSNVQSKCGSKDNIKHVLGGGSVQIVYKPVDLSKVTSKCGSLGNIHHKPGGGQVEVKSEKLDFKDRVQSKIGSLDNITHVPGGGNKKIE
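Recombinant K18 P301L […], labeled with Alexa 594 at 0.24 uM over 15 uM unlabeled; heparin inducer 20 uM final; 37 C, 6 hr; FP endpoint.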
RORg inh: ROR gamma (mouse) transcription inhibition | P51450 | Drosophila S2 Gal4-RORgamma UAS-luciferase reporter, 20 h | Potency, µM (series often up to 53.6 µM), actives largely listed as inhibitors | 310,000 tested, 5.4% active; further: nearly all actives have a fitted effect of over 60% in size
Target sequence (P51450 whole entry, looked up, the tested form may be a part): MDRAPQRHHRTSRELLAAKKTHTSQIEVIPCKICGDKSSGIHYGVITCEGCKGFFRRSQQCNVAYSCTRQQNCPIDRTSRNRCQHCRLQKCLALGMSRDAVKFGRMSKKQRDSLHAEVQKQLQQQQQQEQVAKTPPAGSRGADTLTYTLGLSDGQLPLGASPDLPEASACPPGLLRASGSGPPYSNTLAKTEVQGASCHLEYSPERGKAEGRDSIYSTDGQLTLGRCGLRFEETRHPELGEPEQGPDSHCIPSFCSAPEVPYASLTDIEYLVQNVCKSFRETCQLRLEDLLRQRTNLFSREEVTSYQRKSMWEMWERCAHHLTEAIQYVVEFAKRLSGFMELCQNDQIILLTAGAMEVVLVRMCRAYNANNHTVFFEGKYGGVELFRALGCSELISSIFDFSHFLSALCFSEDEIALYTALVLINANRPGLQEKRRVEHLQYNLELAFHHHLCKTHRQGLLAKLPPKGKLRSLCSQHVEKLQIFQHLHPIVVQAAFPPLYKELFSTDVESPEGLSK
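Luciferase reporter read in Schneider cells carrying Gal4-RORγ (mouse) and UAS-Photinus luciferase; cells given compound 1 h before 700 uM copper sulfate induction, then incubated 20 h at ambient temperature.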
VP16 counter: inhibits Gal4-VP16 luciferase reporter, ROR gamma counter-screen. AID 2546. Potency, µM (top dose mostly 53.6 µM), usual class: inhibitors. 310,000 tested, 3.5% active. Drosophila S2 Gal4-VP16 UAS-luciferase, luminescence, 20 h;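 further: Gal4-VP16 expression switched on by copper sulfate through the metallothionein promoter; nearly all actives have a fitted effect of over 50% in size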
Tau ThT inhib: tau fibrillization inhibition (ThT binding); P10636; AID 1460; Potency, µM (titrated, usually from 57.4 µM), actives largely listed as inhibitors; 270,000 tested, 2.1% active; recombinant tau K18 P301L, heparin-induced fibrillization, ThT fluorescence; further: nearly all actives have a fitted effect of over 55% in size
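Using a mix of unlabeled (15 uM) and Alexa 594-labeled (0.24 uM) tau K18 P301L, heparin-triggered fibrillization over 6 hr at 37 C was scored by ThT fluorescence.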
Tau fluor cs: counter-screen for tau fibril formation inhibitors. AID 1463. tau K18 P301L Alexa594 fluorescence, heparin fibrillization. 280,000 tested, 0.93% active. Potency, µM (top dose mostly 57.7 µM); further: nearly all actives have a fitted effect of over 55% in size
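Human tau K18 P301L (15 uM unlabeled, 0.24 uM Alexa 594-labeled) in 100 mM sodium acetate pH 7 with 20 uM heparin, 6 hr at 37 C. ThT 30 uM added, 1 hr ambient; Alexa 594 FP and total fluorescence read at 555/632 nm.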
Each line names hits and unclear results; the compound was inactive in the other large screens; [ ] = remark or other dose. In the library only some 7.3% were active in any assay of this set; here they are far more common. The call rests on the fitted dose curve; in most records, active means well fitted curve in the direction sought with a large enough effect; inconclusive means small, poorly fitted or top-dose-only effect, or another doubt; inactive means no such curve, though single readings can be large; an effect the other way counts as inactive or inconclusive.

COc1cc(-c2nc3cnccn3c2Nc2ccc(C(C)C)cc2)ccc1O	RORg inh 14.1µM, VP16 counter 10µM, Tau fluor cs inconclusive
CCN(CC)S(=O)(=O)c1ccc(N/N=C/c2ccc(O)cc2O)nc1	RORg inh 14.1µM, VP16 counter inconclusive
CN1c2cc(O)c(N=NC(N)=O)cc2CC1S(=O)(=O)O (configuration not stated)	none (no result: Tau FP inhib, Tau ThT inhib, Tau fluor cs)
Cc1cc(C)n(-c2nc3ccccc3nc2N2CCN(c3cccc(C(F)(F)F)c3)CC2)n1	none (no result: RORg inh, VP16 counter)
COc1cccc(NC(=S)Nc2cccnc2)c1	RORg inh inconclusive
CC(C)(C)NC(=O)C(c1ccncc1)N(Cc1ccco1)C(=O)c1ccc(-c2ccccc2)[nH]1 (configuration not stated)	RORg inh 7.08µM, VP16 counter 17.8µM, Tau ThT inhib inconclusive
CC1CN(C(=S)NC(=O)c2cccc([N+](=O)[O-])c2)CC(C)O1 (configuration not stated)	RORg inh 0.501µM, VP16 counter 1.26µM
CCN1CCN(C(=S)NC(=O)/C=C/c2cccs2)CC1	RORg inh 3.2µM, VP16 counter inconclusive
O=C(/C=C/c1ccccc1)NC(=S)Nc1ccc(N2CCOCC2)c(Cl)c1	RORg inh 2.51µM, VP16 counter inconclusive
O=C(N/N=C/c1ccc(OC(=O)c2ccc([N+](=O)[O-])cc2)cc1)c1cccnc1	none (no result: Tau FP inhib, Tau ThT inhib, Tau fluor cs)
CCOC(=O)c1[nH]c(C)c(CCC(=O)Nc2ccc(N(CC)CC)cc2C)c1C	Tau ThT inhib inconclusive (no result: RORg inh, VP16 counter)
Cc1cn2c(=O)cc(COc3cccc(NC(=O)c4ccccc4C)c3)nc2s1	none (no result: RORg inh, VP16 counter)
CCCn1nnc(NC(=O)c2sc3ccccc3c2Cl)n1	RORg inh inconclusive
CC(C)c1nc2ccccn2c1NC1CCCCC1	RORg inh 5.01µM, VP16 counter inconclusive
O=C(O)COc1ccccc1C(Nc1cccnc1)c1cc(Cl)c2cccnc2c1O (configuration not stated)	Tau FP inhib 32µM, Tau ThT inhib 18µM
COc1ccc(-c2nc(CS(=O)CC(=O)NCc3ccc(Cl)cc3)c(C)o2)cc1OC (configuration not stated)	none (no result: Tau FP inhib, Tau ThT inhib, Tau fluor cs)
CC(C)c1ccc(CN2CCC(Oc3ccc(C(=O)N4CCCC4)cc3)CC2)cc1	none (no result: Tau FP inhib, Tau ThT inhib, Tau fluor cs)
CCOC(=O)c1ccc(NC(=S)NCCc2ccc(F)cc2)cc1	Tau FP inhib 28.2µM, RORg inh 10µM, VP16 counter inconclusive, Tau fluor cs inconclusive
CC(C)c1ccc(NC(=O)CN2C(=O)COc3ccc(S(=O)(=O)N4CCOCC4)cc32)cc1	none
CCOc1cc(/C=C2\SC(=S)N(C(C(=O)O)c3ccccc3)C2=O)ccc1O (configuration not stated)	VP16 counter inconclusive, Tau ThT inhib inconclusive
CC(C)(C)c1cc(NCc2ccccn2)n2ncc(-c3ccc(Cl)cc3)c2n1	Tau FP inhib inconclusive, RORg inh 0.562µM, VP16 counter inconclusive, Tau ThT inhib inconclusive, Tau fluor cs inconclusive
C/C(=N\NC(N)=S)c1ccc2c(c1)OCCO2	RORg inh 5.01µM, VP16 counter inconclusive, Tau ThT inhib inconclusive
COc1ccc(NC(=O)C(OC(=O)c2ccc([N+](=O)[O-])o2)c2ccccc2)cc1Cl (configuration not stated)	Tau FP inhib inconclusive, VP16 counter inconclusive
COc1ccc(OC)c(C(=O)NC(CC(N)=O)c2ccc(N3CCN(c4ccccn4)CC3)c([N+](=O)[O-])c2)c1 (configuration not stated)	none (no result: Tau FP inhib, Tau ThT inhib, Tau fluor cs)
COC(=O)C(CC(=O)c1ccc(Br)cc1)n1ccnc1 (configuration not stated)	RORg inh 0.631µM, VP16 counter 1µM, Tau ThT inhib inconclusive
Brc1ccc(C2Nc3cccc4cccc(c34)N2)s1	Tau FP inhib inconclusive, Tau ThT inhib 13µM, Tau fluor cs inconclusive
Cc1ccc(CC(=O)NCCN2CCOCC2)cc1	none (no result: Tau FP inhib, Tau ThT inhib, Tau fluor cs)
COCCCNC(=S)NCCNc1nc2cc(C)cc(C)c2cc1C#N	RORg inh 8.9µM, VP16 counter inconclusive
Cc1ccc(OCC(=O)Nc2ccc3nc(SCC(N)=O)sc3c2)cc1	none (no result: RORg inh, VP16 counter)
C/C(=N\NC(=O)c1cc(Br)ccc1O)c1ccccn1	RORg inh 0.4µM, VP16 counter 0.28µM (no result: Tau FP inhib, Tau ThT inhib, Tau fluor cs)
CCN(C(=S)Nc1cccc(C)c1)c1ccccc1	RORg inh 16µM, VP16 counter inconclusive
CCCCN1C2=C(C(=O)CC(C)(C)C2)C(c2ccccc2)C2=C1c1ccccc1C2=O (configuration not stated)	Tau FP inhib inconclusive, Tau ThT inhib 14µM
Cn1c2ccccc2c2cc(/C=N/NC(=O)c3cc(O)cc(O)c3)ccc21	none (no result: Tau FP inhib, Tau ThT inhib, Tau fluor cs)
Cc1cc2c(cc1C)N(C(=O)CSc1nncn1C)C(C)(C)c1ssc(=S)c1-2	RORg inh inconclusive, Tau ThT inhib 20µM
CC(C)OC(C)C	none (no result: Tau FP inhib, Tau ThT inhib, Tau fluor cs)
CNC(=O)c1[nH]cnc1C(=O)Nc1ccccc1OC	RORg inh 13µM, VP16 counter 16µM
O=C(N/N=C/c1ccc(O)cc1O)NC12CC3CC(CC(C3)C1)C2	none (no result: Tau FP inhib, Tau ThT inhib, Tau fluor cs)
COc1cc(-c2nc3ccc(C)cn3c2Nc2ccc3c(c2)OCCO3)ccc1O	Tau ThT inhib inconclusive, Tau fluor cs 16µM[quencher]
CN(C)c1ccc(C(=O)N/N=C/c2cc(Br)cc(Br)c2O)cc1	Tau FP inhib inconclusive, RORg inh 2.8µM, VP16 counter 5.6µM, Tau ThT inhib inconclusive, Tau fluor cs inconclusive
CC1=NN(C(=O)c2ccccc2Cl)C(O)(c2ccccc2)C1 (configuration not stated)	RORg inh 6.31µM, VP16 counter 7.08µM (no result: Tau FP inhib, Tau ThT inhib, Tau fluor cs)
Cc1ccccc1/C=C1\SC(=S)N(/N=C/c2cc([N+](=O)[O-])ccc2O)C1=O	RORg inh inconclusive, VP16 counter inconclusive, Tau ThT inhib 25.1µM, Tau fluor cs inconclusive
Cc1ccccc1-n1c(-c2ccncc2)n[nH]c1=S	RORg inh 13µM
O=C(N/N=C/C=C/c1cccc([N+](=O)[O-])c1)c1ccncc1	RORg inh 7.1µM, VP16 counter inconclusive (no result: Tau ThT inhib)
Cc1ccc(NC(=S)NNC(=O)c2c([N+](=O)[O-])c(C)nn2C)cc1	RORg inh 13µM
C=Cc1ccc(Cn2c(C)c(CNCc3ccc(SC)cc3)c(C(=O)O)c2C)cc1	none (no result: RORg inh, VP16 counter)
CCOC(=O)N1CCN(S(=O)(=O)c2ccc(C(=O)Nc3nnc(C)o3)cc2)CC1	RORg inh inconclusive, VP16 counter inconclusive
COCCNC(=S)N1CCN(c2cccc(C(F)(F)F)c2)CC1	VP16 counter inconclusive
COc1ccc(Cc2nnc(NC(=O)CSc3ccc(C)cc3)s2)cc1OC	RORg inh 11.2µM, VP16 counter inconclusive
O=C(CN1CCN(c2nc(-c3ccccc3)cs2)CC1)NNC(=O)c1ccc(Br)cc1	none
Cc1ccccc1-c1cncnc1NCCN1CCOCC1	none
CNC(=S)N1N=C(c2ccc(C)cc2)CC1c1ccc(Br)cc1 (configuration not stated)	Tau fluor cs inconclusive
CCC1Sc2ccc(S(=O)(=O)Nc3ccc(OC)c(OC)c3)cc2NC1=O (configuration not stated)	RORg inh inconclusive, VP16 counter 8.9µM (no result: Tau FP inhib, Tau ThT inhib, Tau fluor cs)
Cn1c(=O)c2sccc2n2c(CCCC(=O)NCc3ccccc3)nnc12	none (no result: RORg inh, VP16 counter)
CN1C(=O)/C(=C/c2ccccc2OCc2ccccc2)NC1=S	Tau FP inhib inconclusive, RORg inh 7.1µM, VP16 counter inconclusive
O=C(NN=C1CCCC1)c1ccc(O)cc1O	RORg inh 7.9µM, VP16 counter 11µM (no result: Tau FP inhib, Tau ThT inhib, Tau fluor cs)
COc1ccc(-c2nc(=S)c3ccc4ccccc4c3[nH]2)cc1	RORg inh 5.6µM, VP16 counter inconclusive
